# Measured values from ChEMBL document CHEMBL1961873, “Compounds: GSK PKIS; Assays: Nanosyn kinase panel” (2012).
# “And” between values parts separate entries of the source, which are not always exact repeats. Equal entries are not always repeated.
# Experiments:
# [1] = target: Mitogen-activated protein kinase kinase kinase kinase 4 (Homo sapiens) (UniProt O95819); conditions: at 1 µM;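 also: reported figure is an averaged inhibition value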
# [2] = target: Dual specificity mitogen-activated protein kinase kinase 1 (Homo sapiens) (UniProt Q02750); conditions: at 0.1 µM
# Chain of Dual specificity mitogen-activated protein kinase kinase 1 (Homo sapiens) (Q02750 whole entry): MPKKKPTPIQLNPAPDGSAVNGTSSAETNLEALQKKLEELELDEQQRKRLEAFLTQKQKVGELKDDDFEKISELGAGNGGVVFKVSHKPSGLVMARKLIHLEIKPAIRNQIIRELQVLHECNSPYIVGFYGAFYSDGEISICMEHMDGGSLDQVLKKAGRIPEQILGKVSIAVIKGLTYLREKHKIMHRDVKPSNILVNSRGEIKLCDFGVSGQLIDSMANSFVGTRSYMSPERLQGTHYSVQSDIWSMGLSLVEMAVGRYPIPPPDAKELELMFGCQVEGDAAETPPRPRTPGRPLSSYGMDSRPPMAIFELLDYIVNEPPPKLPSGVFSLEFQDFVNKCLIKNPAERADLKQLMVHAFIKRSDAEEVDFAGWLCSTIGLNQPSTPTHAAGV
# [3] = target: Dual specificity mitogen-activated protein kinase kinase 1 (Homo sapiens) (UniProt Q02750); conditions: at 1 µM
# [4] = target: Misshapen-like kinase 1 (Homo sapiens) (UniProt Q8N4C8); conditions: at 0.1 µM
# [5] = target: Misshapen-like kinase 1 (Homo sapiens) (UniProt Q8N4C8); conditions: at 1 µM
# [6] = target: T1, Serine/threonine-protein kinase 4 (Homo sapiens) (UniProt Q13043); conditions: at 0.1 µM
# T1 sequence (whole entry): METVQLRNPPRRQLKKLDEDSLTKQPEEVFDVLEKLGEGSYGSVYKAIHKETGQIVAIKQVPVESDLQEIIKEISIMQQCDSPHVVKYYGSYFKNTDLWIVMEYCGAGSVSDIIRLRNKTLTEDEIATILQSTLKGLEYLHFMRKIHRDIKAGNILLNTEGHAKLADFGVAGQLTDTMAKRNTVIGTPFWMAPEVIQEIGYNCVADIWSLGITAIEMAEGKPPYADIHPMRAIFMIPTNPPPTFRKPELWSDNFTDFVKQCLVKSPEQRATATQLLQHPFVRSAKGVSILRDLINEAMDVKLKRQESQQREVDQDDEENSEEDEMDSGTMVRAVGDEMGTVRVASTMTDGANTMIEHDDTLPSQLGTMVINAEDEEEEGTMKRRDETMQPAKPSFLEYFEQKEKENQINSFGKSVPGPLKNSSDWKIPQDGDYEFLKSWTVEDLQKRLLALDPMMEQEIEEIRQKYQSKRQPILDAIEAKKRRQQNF
# [7] = target: T1, Serine/threonine-protein kinase 4 (Homo sapiens); conditions: at 1 µM
# [8] = target: T2, Serine/threonine-protein kinase 3 (Homo sapiens) (UniProt Q13188); conditions: at 0.1 µM
# T2 sequence (whole entry): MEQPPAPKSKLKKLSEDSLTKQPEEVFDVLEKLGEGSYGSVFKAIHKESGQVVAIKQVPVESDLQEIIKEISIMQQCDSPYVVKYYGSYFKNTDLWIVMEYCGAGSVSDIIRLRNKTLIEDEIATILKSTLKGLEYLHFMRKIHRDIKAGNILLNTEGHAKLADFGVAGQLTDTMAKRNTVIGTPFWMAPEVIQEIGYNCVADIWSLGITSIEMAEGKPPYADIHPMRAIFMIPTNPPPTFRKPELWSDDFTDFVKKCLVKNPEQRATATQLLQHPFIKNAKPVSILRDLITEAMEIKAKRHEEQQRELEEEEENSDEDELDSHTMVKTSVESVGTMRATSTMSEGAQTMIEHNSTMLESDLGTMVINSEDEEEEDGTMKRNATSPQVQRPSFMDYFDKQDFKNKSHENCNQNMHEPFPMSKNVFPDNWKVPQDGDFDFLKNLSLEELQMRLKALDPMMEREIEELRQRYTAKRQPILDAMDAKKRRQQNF
# [9] = target: T2, Serine/threonine-protein kinase 3 (Homo sapiens); conditions: at 1 µM
# [10] = target: Serine/threonine-protein kinase 26 (Homo sapiens) (UniProt Q9P289); conditions: at 0.1 µM
# [11] = target: Serine/threonine-protein kinase 26 (Homo sapiens) (UniProt Q9P289); conditions: at 1 µM
# [12] = target: Serine/threonine-protein kinase PAK 1 (Homo sapiens) (UniProt Q13153); conditions: at 0.1 µM
# Chain of Serine/threonine-protein kinase PAK 1 (Homo sapiens) (Q13153 whole entry): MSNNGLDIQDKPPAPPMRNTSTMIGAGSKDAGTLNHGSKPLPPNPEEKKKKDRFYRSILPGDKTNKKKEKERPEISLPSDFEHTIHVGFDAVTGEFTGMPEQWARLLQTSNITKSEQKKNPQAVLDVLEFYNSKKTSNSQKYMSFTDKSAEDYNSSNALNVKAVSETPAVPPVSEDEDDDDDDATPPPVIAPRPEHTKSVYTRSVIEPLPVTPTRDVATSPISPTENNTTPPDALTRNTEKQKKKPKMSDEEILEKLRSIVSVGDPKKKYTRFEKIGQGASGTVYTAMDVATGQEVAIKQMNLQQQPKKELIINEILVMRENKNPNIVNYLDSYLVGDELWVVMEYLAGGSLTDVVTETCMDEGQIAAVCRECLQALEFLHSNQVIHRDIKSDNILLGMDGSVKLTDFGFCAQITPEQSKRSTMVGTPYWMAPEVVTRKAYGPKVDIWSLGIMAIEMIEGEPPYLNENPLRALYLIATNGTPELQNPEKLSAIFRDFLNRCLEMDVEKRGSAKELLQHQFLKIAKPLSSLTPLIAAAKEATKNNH
# [13] = target: Serine/threonine-protein kinase PAK 1 (Homo sapiens) (UniProt Q13153); conditions: at 1 µM
# [14] = target: Serine/threonine-protein kinase PAK 2 (Homo sapiens) (UniProt Q13177); conditions: at 0.1 µM
# Chain of Serine/threonine-protein kinase PAK 2 (Homo sapiens) (Q13177 whole entry): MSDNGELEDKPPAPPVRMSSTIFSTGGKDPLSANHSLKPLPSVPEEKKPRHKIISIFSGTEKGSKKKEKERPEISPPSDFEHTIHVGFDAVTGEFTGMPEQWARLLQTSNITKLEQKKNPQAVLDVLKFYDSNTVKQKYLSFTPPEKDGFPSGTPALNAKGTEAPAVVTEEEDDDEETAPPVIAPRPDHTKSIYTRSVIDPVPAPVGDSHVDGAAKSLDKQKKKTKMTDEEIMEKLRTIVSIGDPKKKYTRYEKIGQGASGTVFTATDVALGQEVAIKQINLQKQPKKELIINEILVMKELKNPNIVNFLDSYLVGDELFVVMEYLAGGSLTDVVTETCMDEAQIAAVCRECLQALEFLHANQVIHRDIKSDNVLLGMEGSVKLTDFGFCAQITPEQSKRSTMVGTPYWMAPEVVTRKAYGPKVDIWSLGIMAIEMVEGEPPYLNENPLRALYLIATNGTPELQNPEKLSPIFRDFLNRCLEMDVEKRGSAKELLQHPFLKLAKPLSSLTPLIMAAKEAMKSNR
# [15] = target: Serine/threonine-protein kinase PAK 2 (Homo sapiens) (UniProt Q13177); conditions: at 1 µM
# [16] = target: Serine/threonine-protein kinase PAK 3 (Homo sapiens) (UniProt O75914); conditions: at 0.1 µM
# Chain of Serine/threonine-protein kinase PAK 3 (Homo sapiens) (O75914 whole entry, looked up): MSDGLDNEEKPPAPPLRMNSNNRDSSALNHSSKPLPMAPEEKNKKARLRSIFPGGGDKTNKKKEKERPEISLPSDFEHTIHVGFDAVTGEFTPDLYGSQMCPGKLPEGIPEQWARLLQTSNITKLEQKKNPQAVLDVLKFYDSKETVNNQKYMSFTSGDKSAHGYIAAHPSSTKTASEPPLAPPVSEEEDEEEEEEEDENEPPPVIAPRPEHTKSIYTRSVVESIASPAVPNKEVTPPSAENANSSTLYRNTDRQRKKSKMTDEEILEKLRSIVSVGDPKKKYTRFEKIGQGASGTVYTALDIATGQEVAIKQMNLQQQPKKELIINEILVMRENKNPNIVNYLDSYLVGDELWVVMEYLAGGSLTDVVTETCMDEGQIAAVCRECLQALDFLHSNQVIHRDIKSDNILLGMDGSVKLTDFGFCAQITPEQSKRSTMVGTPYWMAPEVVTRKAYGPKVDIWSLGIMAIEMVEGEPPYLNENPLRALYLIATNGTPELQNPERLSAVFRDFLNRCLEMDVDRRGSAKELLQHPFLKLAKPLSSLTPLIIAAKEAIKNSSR
# [17] = target: Serine/threonine-protein kinase PAK 3 (Homo sapiens) (UniProt O75914); conditions: at 1 µM
# [18] = target: Serine/threonine-protein kinase PAK 5 (Homo sapiens) (UniProt Q9P286); conditions: at 0.1 µM
# Chain of Serine/threonine-protein kinase PAK 5 (Homo sapiens) (Q9P286 whole entry, looked up): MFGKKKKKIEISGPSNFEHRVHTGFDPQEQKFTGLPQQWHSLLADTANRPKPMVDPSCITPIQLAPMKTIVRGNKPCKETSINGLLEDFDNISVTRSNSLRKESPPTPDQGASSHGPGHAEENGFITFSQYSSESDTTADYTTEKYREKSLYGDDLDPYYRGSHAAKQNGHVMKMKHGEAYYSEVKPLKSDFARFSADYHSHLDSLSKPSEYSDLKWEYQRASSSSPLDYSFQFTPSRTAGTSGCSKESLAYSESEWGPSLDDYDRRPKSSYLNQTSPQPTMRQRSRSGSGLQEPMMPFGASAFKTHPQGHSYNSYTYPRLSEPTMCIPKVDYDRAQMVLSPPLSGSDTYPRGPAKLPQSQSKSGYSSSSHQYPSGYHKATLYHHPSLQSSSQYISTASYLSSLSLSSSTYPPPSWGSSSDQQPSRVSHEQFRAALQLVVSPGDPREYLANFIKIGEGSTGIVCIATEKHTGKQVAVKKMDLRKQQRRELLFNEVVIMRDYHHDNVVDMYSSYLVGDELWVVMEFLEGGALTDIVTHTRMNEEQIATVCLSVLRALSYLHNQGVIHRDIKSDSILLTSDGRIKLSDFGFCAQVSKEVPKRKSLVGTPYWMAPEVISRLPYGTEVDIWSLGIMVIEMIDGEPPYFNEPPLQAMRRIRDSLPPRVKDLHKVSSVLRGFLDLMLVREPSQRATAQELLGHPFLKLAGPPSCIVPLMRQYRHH
# [19] = target: Serine/threonine-protein kinase PAK 5 (Homo sapiens) (UniProt Q9P286); conditions: at 1 µM
# [20] = target: Serine/threonine-protein kinase PAK 6 (Homo sapiens) (UniProt Q9NQU5); conditions: at 0.1 µM;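 also: mean PAK6 inhibition reported from the GSK PKIS screen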
# Chain of Serine/threonine-protein kinase PAK 6 (Homo sapiens) (Q9NQU5 whole entry, looked up): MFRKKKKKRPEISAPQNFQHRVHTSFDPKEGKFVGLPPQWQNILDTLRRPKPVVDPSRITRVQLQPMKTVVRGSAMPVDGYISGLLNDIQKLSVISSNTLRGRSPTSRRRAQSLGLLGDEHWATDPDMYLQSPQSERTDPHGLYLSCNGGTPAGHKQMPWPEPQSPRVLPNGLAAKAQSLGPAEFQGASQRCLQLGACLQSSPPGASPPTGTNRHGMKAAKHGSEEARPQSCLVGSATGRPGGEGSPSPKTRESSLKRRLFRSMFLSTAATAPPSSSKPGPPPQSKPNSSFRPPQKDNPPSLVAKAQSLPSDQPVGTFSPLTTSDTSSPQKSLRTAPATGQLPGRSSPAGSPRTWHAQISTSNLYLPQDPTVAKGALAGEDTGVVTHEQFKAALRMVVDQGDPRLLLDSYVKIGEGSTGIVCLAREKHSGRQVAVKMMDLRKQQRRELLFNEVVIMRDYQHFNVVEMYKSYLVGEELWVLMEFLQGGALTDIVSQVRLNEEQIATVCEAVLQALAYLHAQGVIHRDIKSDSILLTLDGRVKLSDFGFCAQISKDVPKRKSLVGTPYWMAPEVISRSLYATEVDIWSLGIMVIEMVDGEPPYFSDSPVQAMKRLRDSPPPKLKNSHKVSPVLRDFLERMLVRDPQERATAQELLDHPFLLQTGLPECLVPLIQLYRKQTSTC
# Chain of Mitogen-activated protein kinase kinase kinase kinase 4 (Homo sapiens) (O95819 2-1239 limits assumed): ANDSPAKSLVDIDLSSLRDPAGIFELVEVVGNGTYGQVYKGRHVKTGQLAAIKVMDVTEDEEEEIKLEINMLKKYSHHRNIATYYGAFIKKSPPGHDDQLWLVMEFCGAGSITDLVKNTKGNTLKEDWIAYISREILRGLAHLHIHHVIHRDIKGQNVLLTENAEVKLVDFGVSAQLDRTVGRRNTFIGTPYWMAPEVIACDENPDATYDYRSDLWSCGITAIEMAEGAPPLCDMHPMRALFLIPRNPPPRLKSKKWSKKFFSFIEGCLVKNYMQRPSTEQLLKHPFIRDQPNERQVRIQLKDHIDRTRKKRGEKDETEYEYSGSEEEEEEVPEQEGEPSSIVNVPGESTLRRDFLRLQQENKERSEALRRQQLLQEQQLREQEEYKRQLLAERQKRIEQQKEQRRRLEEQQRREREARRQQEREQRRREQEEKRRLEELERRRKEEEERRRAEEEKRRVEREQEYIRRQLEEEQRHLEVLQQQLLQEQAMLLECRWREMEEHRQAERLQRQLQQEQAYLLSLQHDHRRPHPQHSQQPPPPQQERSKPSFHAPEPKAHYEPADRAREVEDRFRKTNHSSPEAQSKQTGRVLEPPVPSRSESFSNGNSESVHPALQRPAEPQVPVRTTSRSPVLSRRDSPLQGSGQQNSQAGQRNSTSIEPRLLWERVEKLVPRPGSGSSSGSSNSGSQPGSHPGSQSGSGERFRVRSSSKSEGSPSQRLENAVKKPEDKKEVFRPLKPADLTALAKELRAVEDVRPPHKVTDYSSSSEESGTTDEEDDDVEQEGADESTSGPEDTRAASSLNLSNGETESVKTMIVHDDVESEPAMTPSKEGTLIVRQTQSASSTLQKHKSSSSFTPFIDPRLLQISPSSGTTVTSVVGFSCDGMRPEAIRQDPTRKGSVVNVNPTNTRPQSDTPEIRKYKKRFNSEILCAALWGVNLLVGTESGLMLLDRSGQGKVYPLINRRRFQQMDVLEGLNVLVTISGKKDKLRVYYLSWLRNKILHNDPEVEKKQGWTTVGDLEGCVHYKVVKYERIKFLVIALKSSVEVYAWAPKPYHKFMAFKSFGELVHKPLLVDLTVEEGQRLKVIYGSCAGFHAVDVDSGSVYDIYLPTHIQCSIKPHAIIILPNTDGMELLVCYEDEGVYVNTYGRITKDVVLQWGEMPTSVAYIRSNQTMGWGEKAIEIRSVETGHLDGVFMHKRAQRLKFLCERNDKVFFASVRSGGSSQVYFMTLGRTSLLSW
SMILES,inhibition [1],inhibition [2],inhibition [3],inhibition [4],inhibition [5],inhibition [6],inhibition [7],inhibition [8],inhibition [9],inhibition [10],inhibition [11],inhibition [12],inhibition [13],inhibition [14],inhibition [15],inhibition [16],inhibition [17],inhibition [18],inhibition [19],inhibition [20]
CNC(=O)c1cncc(/C=C/c2ccccc2C)c1,19.7%,6.36%,5.22%,8.44%,15.5%,9.28%,17.2%,9.07%,15.2%,1.02%,2.47%,4.67%,7.54%,2.06%,2.02%,4.95%,5.93%,15.4%,4.8%,-2.91%
CCS(=O)(=O)c1ccc(OC)c(Nc2ncc(-c3cccc(C(C)=O)c3)o2)c1,10.2%,3.55%,2.6%,3.09%,8.97%,7.14%,13.3%,7.18%,12.6%,-0.19%,1.58%,8.45%,1.48%,2.47%,1.36%,-0.54%,3.98%,7.26%,8.72%,7.53%
COc1cc2c(cc1Nc1nc(Nc3cccc(F)c3C(N)=O)c3cc[nH]c3n1)N(C(=O)CN1CCN(C(C)C)CC1)CC2,3.14%,0.13%,4.11%,3.15%,3.43%,0.17%,3.77%,2.26%,2.65%,1.63%,2.14%,5.25%,8.11%,1.01%,1.35%,2.21%,5.46%,2.45%,3.7%,-9.4%
COc1cccc(-n2ncc3c(N/N=C/c4ccc(C(=O)NCCN(C)C)cc4)ncnc32)c1,78.1%,2.77%,4.04%,23.1%,64.8%,4.6%,10.1%,4.33%,6.3%,-1.8%,0.63%,7.17%,5.32%,1.01%,1.56%,2.69%,3.69%,12.8%,7.55%,1.68%
CN1CCC(n2cnc(-c3ccc(F)cc3)c2-c2ccnc(NCCO)n2)CC1,17.5%,4.13%,5.25%,7.76%,15.8%,7.06%,10.4%,7.55%,9.48%,-1.24%,1.34%,5.86%,7.1%,2.03%,2.52%,3.99%,3.76%,0.7%,1.35%,3.38%
O=C(O[C@H]1CN[C@H](C#Cc2cc3ncnc(Nc4ccc5c(cnn5Cc5ccccc5)c4)c3s2)C1)N1CCOCC1,2.37%,-0.35%,-0.55%,-0.37%,1.62%,2.4%,4.54%,1.56%,5.49%,0.75%,2.02%,2.28%,0.73%,-1.9%,-1.35%,-0.09%,0.69%,-0.12%,-1.71%,3.43%
Cc1ccc(-c2cc3c(NC(=O)C4CC4)ncnc3o2)cc1,8.27%,3.02%,3.21%,6.35%,8.16%,6.14%,7.49%,5.64%,4.87%,-2.57%,-2.53%,3.85%,5.51%,1.95%,1.97%,3.79%,4.95%,4.59%,-3.05%,4.74%
Nc1nonc1-c1nc2cnccc2n1C1CC1,39.8% and 40%,3% and 3.58%,6.15% and 7.11%,9.13% and 8.38%,30.2% and 28.1%,6.61% and 2.32%,23.1% and 15.3%,6.77% and 2.58%,17.9% and 12.6%,-0.67% and -1.23%,-0.64% and -0.44%,6.95% and 4.45%,7.1% and 6.44%,3.23% and 1.09%,2.18% and 0.82%,4.18% and 2.78%,5.29% and 3.12%,0.47% and 4.24%,1.66% and 0.23%,7.48% and 3.54%
CS(=O)(=O)CCNCc1ccc(-c2ccc3ncnc(Nc4ccc(OCc5cccc(C(F)(F)F)c5)cc4)c3c2)o1,6.36%,3.29%,5.38%,5.26%,3.68%,3.43%,5.83%,4.6%,5.04%,-1.93%,0.42%,8.38%,7.33%,1.38%,3.12%,5.6%,9.88%,4.72%,5.29%,-8.96%
NS(=O)(=O)c1ccc(N/N=C2\C(=O)Nc3cccc(CCc4ccncc4)c32)cc1,16.9%,1.96%,3.3%,4%,10.8%,31.3%,48.9%,20.1%,29.8%,10.5%,9.93%,1.58%,2.13%,0.84%,0.54%,0.06%,0.66%,1.07%,3.39%,-5.12%
COc1c(C(N)=O)cc(-c2ccc(Cl)cc2)cc1-c1ccc(S(N)(=O)=O)cc1,5.7%,3.99%,3.65%,6.03%,7.24%,2.89%,4.76%,5.08%,4.15%,-1.15%,1.45%,6.68%,12.1%,2.72%,2.55%,4.51%,7.97%,6.72%,3.56%,-7.76%
N#Cc1cccc(Nc2ncc(-c3ccccc3)o2)c1,23.8%,2.21%,2.12%,5.1%,19.2%,3%,5.15%,4.16%,5.23%,-0.1%,-0.74%,-2.44%,-0.39%,0.33%,-0.77%,2.61%,2.5%,-5.2%,1%,3.79%
c1ccc(-c2n[nH]cc2-c2ccnc(-c3ccc(OCCn4ccnc4)cc3)c2)nc1,81.8%,5.95%,2.45%,31.9%,79%,-0.86%,6.24%,-0.71%,3.49%,-1.3%,3.16%,1.76%,3.78%,-0.68%,0.37%,-0.22%,-2.41%,-0.74%,4.05%,-3.76%
